From ChEMBL document CHEMBL3988442, “University of Dundee, Small-Polar-MMV Screening Library” (2021) come the findings set out here.

Hit rate of the full screen: of about 38,000 compounds, about 1,200 (3.2%) showed an effect of 50% or more. The median lay at about -58%. The full list was thinned out, with strong results kept by preference.

The test system of this assay is Plasmodium falciparum. Briefly: Calibr Malaria Delayed Death Assay SOP. It is filed as functional, organism-based. Set-up: scale not given: in the data most compounds retested in dose-response had high values. Particulars: concentration 4.99e-06 (unit not given; other assays of the set use mol/L).
`COCC(O)CN1CCC(=O)N(Cc2ccccc2)Cc2ccccc21` (stereo not drawn): the “Percent Effect” value was -18.3%.
As to `CN(Cc1nccs1)c1nc(-c2ccccn2)nc2c1CCNCC2`, the “Percent Effect” value was determined as 83.34%.
As for `CC1Oc2c(cccc2C(=O)N2CCCCCC2)NC1=O` (stereo not drawn), the “Percent Effect” value is -198.9%.
With `Cc1cccc(N2CCOCC3(C2)CN(c2cnn(C)c2)C(=O)CO3)n1.O=C(O)C(F)(F)F` (stereo not drawn), the “Percent Effect” value is -79.15%.
In the case of `Cn1ccnc1CNC[C@H]1Cn2cc(-c3ccccc3)nc2CO1`, the “Percent Effect” value was determined as 55.94%.
Next, `O=C(NCCN1CCCCC1)c1nc2ccccc2c(=O)[nH]1`: -48.08%; `NCc1ccccc1Sc1ccc(O)cc1.O=C(O)/C=C\C(=O)O`: 55.63%.
With `COCCNC(=O)c1cccnc1Oc1ccc(Cl)cc1`, the “Percent Effect” value is given as -11.3%.
Take `CN1CCCN(S(=O)(=O)c2cnn(C)c2)c2cc(Cl)ccc21`: the “Percent Effect” value was -19.46%.
Consider `O=C(O)C(F)(F)F.O=C(O)C(F)(F)F.OCCN1CC2(CCN(CC3CC3)CC2)c2ccccc21`, for which the “Percent Effect” value was -50.6%.
As to `CCN(CC)CCNC(=O)c1cnc(-c2ccccc2)nc1`, the “Percent Effect” value is given as -36.61%.
For the compound `O=C(C1CCCC1)N1CCC(C2CCN(Cc3ccc(Cl)cc3)C2)CC1` (stereo not drawn), the “Percent Effect” value is given as 62.77%.
For the compound `CCNC(=O)[C@@H]1C[C@@H](NC(=O)c2cnc[nH]c2=O)CN1Cc1ccsc1`, the “Percent Effect” value was determined as -128.1%.
For the compound `Cc1noc(C2CCC3(CCN(C(=O)c4ccncn4)CC3)O2)n1` (stereo not drawn), the “Percent Effect” value is recorded as -45.98%.
As to `CCN(C)C(=O)c1cccc(C(=O)N(C)Cc2cccc(O)c2)c1`, the “Percent Effect” value was -54.27%.
As for `CCCS(=O)(=O)N1CCC2(CN(c3ccccc3)C(=O)CN2C)C1.O=C(O)C(F)(F)F` (stereo not drawn), the “Percent Effect” value is given as -40.82%.
Regarding `O=C(C1CCCO1)N1CCC2(CC1)COCCN2CC1CC1` (stereo not drawn), the “Percent Effect” value is given as -162.7%.
On to `O=c1c(NCc2ccccn2)c(NCC(O)CN2CCOCC2)c1=O` (stereo not drawn), for which the “Percent Effect” value is -115.3%.
Next, `Cc1cc(C)n(-c2cncc(NCCNS(C)(=O)=O)n2)n1`: -82.28%; `COCC1CCN(C(=O)c2cn(Cc3ccccc3F)nn2)CC1`: -60.58%.
The same measure for `CN(CC1COCCO1)c1ncnc2cc(F)ccc12` (stereo not drawn): -82.12%; for `CN(Cc1ccco1)C[C@H]1OC[C@@H]2CCN(Cc3cccnc3)C[C@@H]21.O=C(O)C(F)(F)F.O=C(O)C(F)(F)F.O=C(O)C(F)(F)F`: -41.37%.
For the compound `O=C(CN1C[C@H]2CC[C@@H]1CN(Cc1ccccn1)C2)Nc1ccccc1`, the “Percent Effect” value was 82.97%.
In the case of `O=C1CCN(C(=O)CCc2ccc(Cl)cc2Cl)CCN1`, the “Percent Effect” value amounted to -159.9%.
For the compound `Cc1cc(C)nc(N2CCCC(c3nccn3CCCN(C)C)C2)c1` (stereo not drawn), the “Percent Effect” value is listed as 50.47%.
With `CCc1ncc2c(n1)CN(CC(=O)Nc1ccc(Cl)cn1)CC2`, the “Percent Effect” value stood at 58.18%.
On to `COc1ccc(CCNC(C)c2ccc3[nH]c(=O)[nH]c3c2)cc1OC` (stereo not drawn), for which the “Percent Effect” value is -75.57%.
Turning to `Cc1cc2n(n1)CC(CNC1CCN(c3ccccn3)CC1)CN2` (stereo not drawn), the “Percent Effect” value is -51.76%.
For the compound `CC(C)Nc1nc2c(cc1C(=O)O)CCN(Cc1ccsc1)CC2.O=C(O)C(F)(F)F.O=C(O)C(F)(F)F`, the “Percent Effect” value was -107.1%.
The same measure for `Fc1ccccc1OC1CCN(CCn2cc3ccccc3n2)CC1`: -71.75%.
Take `Cc1ccc(CN(C)CC2(O)CCCN(C)C2)o1` (stereo not drawn): the “Percent Effect” value is reported as 53.08%.
`Cc1ccccc1C(C(=O)NCCn1cccc1)N(C)C` (stereo not drawn): the “Percent Effect” value was 36.37%.
Take `CCOCc1nc2c(c(N(C)Cc3nonc3C)n1)CCNCC2`: the “Percent Effect” value is 45.51%.
`Cc1ccc(CNC(=O)c2cc(C)n(C)n2)o1`: the “Percent Effect” value is given as -43.25%.
Next, `COc1ccc(-c2ccnc(N)c2)c(OC)c1`: -94.95%; `Cc1ccc(C(=O)N2CCC3(CCN3Cc3ccc(F)cc3)C2)cn1.O=C(O)C(F)(F)F` (stereo not drawn): -82.72%; `Cc1ncncc1C(=O)N1CCCC(c2[nH]ncc2S(C)(=O)=O)C1` (stereo not drawn): -131.2%.
With `O=C1NCCN1C1CCN(c2ccnc(-c3ccccc3)n2)CC1`, the “Percent Effect” value is reported as -68.77%.
On to `Cc1cc(F)ccc1N1CCCC(NC(=O)CCCn2ccnc2)C1` (stereo not drawn), for which the “Percent Effect” value is given as -46.83%.
As for `CN(Cc1cccnc1)Cc1cncc2c1CCN(c1ccccn1)C2.Cl.Cl.Cl`, the “Percent Effect” value is -32.27%.
`CC(C)NC(=O)CC1CC2(CCN(S(C)(=O)=O)CC2)c2ccccc21` (stereo not drawn): the “Percent Effect” value is listed as -30.05%.
Take `CCSc1ncc(-c2cc(C3CC3)nc(N)c2C#N)cn1`: the “Percent Effect” value is recorded as 1.431%.
As for `O=C(c1cccnc1SC/C=C/c1ccccc1)N1CC[C@H](O)C1`, the “Percent Effect” value is -73.62%.
Regarding `Cc1nc(CNC(=O)NC2CCN(c3ncccn3)CC2)cs1`, the “Percent Effect” value is reported as -218.9%.
Next, `Cc1cc2n(n1)CC(CNC1CCN(C(=O)c3ccco3)CC1)CN2` (stereo not drawn): -80.47%.
Take `CN(C)c1ccc(C(=O)NCc2csc(Br)c2)cn1`: the “Percent Effect” value is recorded as -36.5%.
`Cc1c(C)n(CC(O)CN2CCC(C)CC2)c2c(Cl)cccc12` (stereo not drawn): the “Percent Effect” value is recorded as 82.43%.
Regarding `CCC1CN(CC(=O)NCCN2CCCCCC2)c2ccccc2S1` (stereo not drawn), the “Percent Effect” value is recorded as 72.72%.
As for `Cc1ccc([C@H]2CN(C(=O)C3CCC3)C[C@@H]2N)o1`, the “Percent Effect” value is -3.638%.
The same measure for `Fc1cccc(C2(CNC3CCCNC3)CCOCC2)c1` (stereo not drawn): -89.15%; for `Cc1ccc(N2CCC3(CCN(C(=O)c4ccsc4)CC3)C2)nn1`: -9.92%; for `O=C(O)C(F)(F)F.O=C(O)C(F)(F)F.O=C(O)C(F)(F)F.c1cc(COC[C@]23COC[C@H]2CN(Cc2ccncc2)C3)ccn1`: -128.8%.
For the compound `Cc1cc2n(n1)CC(CNC1CCN(C3CC3)CC1)CN2` (stereo not drawn), the “Percent Effect” value was -73.71%.
`COc1c(CNCC(c2cccc(F)c2)N(C)C)c(C(C)C)nn1C` (stereo not drawn): the “Percent Effect” value is recorded as 19.73%.
On to `CC1CCN(c2nc3ncc4c(c3c(=O)[nH]2)CC(C)(C)CC4=O)CC1`, for which the “Percent Effect” value is given as -163.1%.
Regarding `CCN1C(=O)CCCC12CCCN(C(=O)c1conc1C)C2` (stereo not drawn), the “Percent Effect” value is reported as -139.9%.
Consider `O=C(NCCc1coc(-c2ccccc2)n1)NC1CC1`, for which the “Percent Effect” value is listed as -110.7%.
`CN(Cc1cccnc1)c1nc(-c2ccccn2)nc2c1CCNCC2`: the “Percent Effect” value is reported as 53.3%.
The same measure for `CC(C)CC(C)NC1CCN(c2cccc(-c3cscn3)c2)CC1` (stereo not drawn): 51.64%.
In the case of `CC(C)c1nc2c(n1C)CCN(CC(=O)Nc1ccc(Cl)cn1)C2`, the “Percent Effect” value is -37.81%.
Turning to `O=C(NCCN1CCCCC1)c1cccc(Cl)c1Cl`, the “Percent Effect” value is 47.98%.
The same measure for `O=C(NCCN1CCCC1)c1cc2c(s1)CCN2C(=O)c1ccccc1`: -40.79%.
For `CCOC[C@]12COC[C@H]1CN(Cc1cccc(OC)c1)C2.O=C(O)C(F)(F)F`, the “Percent Effect” value is recorded as -1.674%.
The same measure for `Cc1cc(-c2cc(S(=O)(=O)N3C[C@H](C4CC4)[C@@H](N)C3)c(C)s2)[nH]n1`: 61.47%.
In the case of `CC(C)CCN1CCN(CC(=O)Nc2ccc3nsnc3c2)CC1`, the “Percent Effect” value amounted to -73.84%.
The same measure for `CN(Cc1ccco1)C[C@H]1OC[C@@H]2CCN(Cc3nccs3)C[C@@H]21`: 9.527%; for `Cn1cccc1C(=O)N1C[C@H]2CC[C@@H]1CN(Cc1cscn1)C2`: -15.16%.
With `CCn1ncnc1C(C)Nc1cc(C2CC2)ncn1` (stereo not drawn), the “Percent Effect” value stood at -128.7%.
Take `c1ccc(Cc2noc(CCNC3CCOC4(CCOCC4)C3)n2)cc1` (stereo not drawn): the “Percent Effect” value is on record as -44.81%.
Turning to `c1cnc(N2CC3(CCN(C4CCOC4)CC3)c3ccccc32)nc1` (stereo not drawn), the “Percent Effect” value is reported as -111.6%.
Take `CC(N)Cc1ccccc1Sc1ccc(O)cc1.CC(N)Cc1ccccc1Sc1ccc(O)cc1.O=C(O)C(=O)O` (stereo not drawn): the “Percent Effect” value stood at 71.69%.
`Cl.NCC1(c2cccc(Br)c2)CCOCC1`: the “Percent Effect” value came out at 78.65%.
The same measure for `Cc1nn(C)c2c(=O)n(CC(=O)NCCN3CCCCCC3)ccc12`: 8.921%; for `c1ccc2c(c1)cnn2CCCNC1CCOC2(CCOCC2)C1` (stereo not drawn): 68.4%; for `O=C(Cn1c(=O)oc2ccccc21)NCC1(O)CCc2ccccc21` (stereo not drawn): -139.2%.
Next, `Cn1c(CC(=O)O)c(Sc2ccccc2)c2ccccc21`: -130%; `COc1ccc(-c2ncccc2C(=O)N2C[C@H]3CC[C@@H]2C3)cn1`: -112.3%; `Cc1csc(CNC(=O)NCC(C)Cn2nc(C)cc2C)n1` (stereo not drawn): -114.8%.
Turning to `CN(Cc1ccc2c(c1)OCCO2)Cn1nc(C(C)(C)C)ccc1=O`, the “Percent Effect” value is -39.48%.
The same measure for `CCOCC(=O)N1CCC(C2CCN(Cc3ccc(Cl)cc3)C2)CC1` (stereo not drawn): -3.864%; for `COc1ccc(OC)c(-n2cnnc2CCN)c1`: -39.19%; for `COCCNc1nc2c(c(NCc3ccncc3)n1)CCNCC2`: 12.96%.
Turning to `CC(C)C(=O)NS(=O)(=O)CCc1ccccc1`, the “Percent Effect” value is -111.2%.
Turning to `CCSc1ncc(-c2cc(C3CCC3)nc(N)c2C#N)cn1`, the “Percent Effect” value was -33.43%.
The same measure for `COc1ccc(-c2ccccc2CCN)c(OC)c1OC`: 81.6%; for `O=C(NCCNc1cccnc1)C(c1cccnc1)N1CCCC1` (stereo not drawn): -14.56%.
For `O=C(Nc1nncs1)N1CCC(c2ccc(O)cc2)CC1`, the “Percent Effect” value was -154%.
`COc1ccc(CCN)cc1-c1ccc(S(C)(=O)=O)cc1`: the “Percent Effect” value was 18.27%.
As for `CCn1cnnc1CNC(=O)N1CCN(c2cccc(C)c2)CC1`, the “Percent Effect” value was -132.8%.
`CNC(=O)c1cn2cc(-c3cccc(Cl)c3)n(CC3CC3)c(=O)c2n1`: the “Percent Effect” value is listed as 19.26%.
Consider `Cc1ccc(NC2CCN(C(=O)COC3CCCC3)CC2)nn1`, for which the “Percent Effect” value was -115.6%.
Turning to `COc1cc(CCC(=O)NC(C)C)ccc1OCC(F)(F)F`, the “Percent Effect” value was -88.73%.
Turning to `CN(CC1(CO)CCC1)C(=O)c1cc(COc2ccccc2F)[nH]n1`, the “Percent Effect” value was -88.13%.
For `Cc1cc(C(=O)NCc2ccco2)nn1C`, the “Percent Effect” value was -62.29%.
Turning to `NCC1Cc2cc(-c3nccc(N4CCC(O)CC4)n3)cc(Cl)c2O1` (stereo not drawn), the “Percent Effect” value came to 79.64%.
Consider `Cc1c(C(=O)N2CCN(C)CC2)n(C)c2ccc(Cl)cc12`, for which the “Percent Effect” value is -1.924%.
For the compound `CN(CCO)c1nc(-c2ccccn2)nc2c1CCNC2`, the “Percent Effect” value worked out at -87.29%.
As for `Cc1ccoc1-c1nnc(CN2CCn3c(nnc3C(C)C)C2)o1`, the “Percent Effect” value is on record as -39.14%.
In the case of `Cc1cccc(CN2CCC(NCC3CNc4cc(C)nn4C3)CC2)c1` (stereo not drawn), the “Percent Effect” value turned out to be 85.82%.
Regarding `CN(C)CCN1CCO[C@@H]2CCN(C(=O)c3cccn3C)CC[C@H]21`, the “Percent Effect” value is -62.97%.
Regarding `O=S(=O)(NC[C@H]1C[C@@H]2CCN1C[C@@H]2CN1CCCC1)c1ccc(Cl)cc1`, the “Percent Effect” value was 89.33%.
Consider `Cc1cccc(N2CCOCC3(C2)CN(c2ccoc2)C(=O)CO3)n1.O=C(O)C(F)(F)F` (stereo not drawn), for which the “Percent Effect” value is given as 65.62%.
With `COc1ccc(-c2cn3c(n2)CO[C@@H](CNCc2nccn2C)C3)cc1`, the “Percent Effect” value is reported as 20.49%.
With `Cc1cccc(N2CCOCC3(C2)CN(c2ccccc2)C(=O)CO3)n1.O=C(O)C(F)(F)F` (stereo not drawn), the “Percent Effect” value is recorded as -64.15%.
Turning to `Cc1ccc(NCCNC(=O)c2cc(CC(C)C)n[nH]2)nn1`, the “Percent Effect” value is reported as -140.2%.
`Fc1cccc(C2(CNC3CCSC3)CCOCC2)c1` (stereo not drawn): the “Percent Effect” value was -47.45%.
On to `CCSc1cc(C(=O)NC2CCN(C(=O)c3ccncc3)CC2)ccn1`, for which the “Percent Effect” value was -119%.
`NC(=O)Nc1ccc(C(=O)NCCn2cccc2)cc1`: the “Percent Effect” value is -116.7%.
